Bioassay records (PubChem BioAssay)
Rows were chosen to be rich in hits. Some 4.5% of all compounds tested hit in one or more screens of this group.
Gli-Sufu antag – Gli-Sufu pathway antagonism; Sufu-KO-LIGHT fibroblasts, Gli luciferase reporter luminescence; inhibition, % at 5 µM; 0.74% of 340,000 active;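 active means inhibition above about 55%, limit read from the data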;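 further: 0% = DMSO-treated cells and 100% = wells with medium but no cells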
697 NFkB inh – inhibitors of the PMA/ionomycin-induced NF-kB reporter in 697 B cells; inhibition, % at 4 µM; 0.33% of 330,000 active; 697 B-cell NF-kB luciferase reporter, 16 h; in the data active means inhibition above about 35%
aSyn 5UTR inh – MLPCN primary screen, SNCA 5' untranslated region | alpha-synuclein 5'UTR reporter, inhibitor activity | inhibition, % (tested at 7.5 µM) | 0.82% of 300,000 active | AID 1813; in the data active means inhibition above about 60%;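 further: H4 neuroglioblastoma cells stably carrying SNCA 5'UTR luciferase fusion; 0% = DMSO wells and 100% = positive control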
Mdm2-MdmX inh – human Mdm2/MdmX binding inhibition. O15151+Q00987. SaOS-2 split-luciferase Mdm2/MdmX complementation, luminescence. inhibition, % at 8 µM. 3% of 330,000 active. AID 485346;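 active means inhibition of at least 50% at 8 µM in the primary screen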
Target sequence (O15151 whole entry, looked up): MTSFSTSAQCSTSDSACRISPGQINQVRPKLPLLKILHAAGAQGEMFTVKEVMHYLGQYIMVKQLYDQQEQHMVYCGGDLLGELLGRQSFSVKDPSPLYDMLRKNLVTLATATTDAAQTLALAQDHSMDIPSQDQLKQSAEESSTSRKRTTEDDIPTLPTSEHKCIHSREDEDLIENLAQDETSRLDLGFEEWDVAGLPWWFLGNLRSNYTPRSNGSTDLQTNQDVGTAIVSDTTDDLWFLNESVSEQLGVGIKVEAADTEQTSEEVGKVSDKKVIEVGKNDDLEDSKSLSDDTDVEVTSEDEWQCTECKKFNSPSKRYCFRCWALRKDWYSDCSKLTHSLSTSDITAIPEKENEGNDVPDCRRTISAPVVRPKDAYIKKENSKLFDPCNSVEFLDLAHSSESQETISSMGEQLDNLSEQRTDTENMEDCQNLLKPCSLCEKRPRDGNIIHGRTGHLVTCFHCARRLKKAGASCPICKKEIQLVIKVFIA
Target sequence (Q00987 whole entry, looked up): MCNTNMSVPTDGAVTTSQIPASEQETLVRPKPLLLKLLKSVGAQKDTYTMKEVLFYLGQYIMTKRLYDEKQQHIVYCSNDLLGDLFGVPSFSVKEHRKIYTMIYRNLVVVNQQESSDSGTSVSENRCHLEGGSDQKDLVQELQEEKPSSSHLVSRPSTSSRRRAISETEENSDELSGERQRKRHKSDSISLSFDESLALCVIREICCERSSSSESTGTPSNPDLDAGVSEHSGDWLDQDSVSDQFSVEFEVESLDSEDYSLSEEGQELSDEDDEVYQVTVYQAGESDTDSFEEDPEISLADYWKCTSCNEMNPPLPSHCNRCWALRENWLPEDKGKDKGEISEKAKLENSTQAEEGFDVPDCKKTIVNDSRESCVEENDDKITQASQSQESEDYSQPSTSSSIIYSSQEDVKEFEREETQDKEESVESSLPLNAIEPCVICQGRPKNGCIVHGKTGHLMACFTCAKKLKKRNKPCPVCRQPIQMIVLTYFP
CSC inhib – blocks cancer stem cells; cancer stem cell-like cells viability, luminescence; 1.1% of 300,000 active; AID 2717; inhibition, % at 7.5 µM; in the data active means inhibition above about 75%; tested in HMLE shEcad cells
Jurkat NFkB inh – lowers PMA/ionomycin-induced NF-kB signal in Jurkat cells | PMA/ionomycin-induced NF-kB luciferase reporter, luminescence | inhibition, % at 4 µM | 0.53% of 330,000 active | AID 435003; in the data active means inhibition above about 50%
* marks the source's active call; other numbers are inactive results.

How did Cc1nnc(NC(=O)c2sc3ccccc3c2Cl)s1 do in these assays?
Gli-Sufu antag: -56; 697 NFkB inh: -156; aSyn 5UTR inh: 9; Mdm2-MdmX inh: -128; CSC inhib: 8; Jurkat NFkB inh: -65

Results for Cc1ccc(-c2nn3cnnc3c3ccccc23)cc1C ?
Gli-Sufu antag: 6; 697 NFkB inh: -13; aSyn 5UTR inh: 64*; Mdm2-MdmX inh: 21; CSC inhib: -10; Jurkat NFkB inh: 0

Results for COCCCn1c(SCc2cccc(C(F)(F)F)c2)nc2cc(OC)c(OC)cc2c1=N ?
Gli-Sufu antag: 12; 697 NFkB inh: -35; aSyn 5UTR inh: 17; Mdm2-MdmX inh: 38; CSC inhib: 83*; Jurkat NFkB inh: 2

Results for C#CCOc1ccc(Br)cc1/C=N/O ?
Gli-Sufu antag: 5; 697 NFkB inh: 7; aSyn 5UTR inh: 1; Mdm2-MdmX inh: 24; CSC inhib: -11; Jurkat NFkB inh: 6

How did S=c1[nH]c(-c2ccc(Br)cc2)cn1CCc1ccccc1 do in these assays?
Gli-Sufu antag: -14; 697 NFkB inh: 3; aSyn 5UTR inh: -9; Mdm2-MdmX inh: 14; CSC inhib: -17; Jurkat NFkB inh: -9

Results for Cc1ccccc1C(=O)NNC(=O)C1CC(=O)N(Cc2ccccc2)C1 (stereo not drawn) ?
Gli-Sufu antag: -8; 697 NFkB inh: 21; aSyn 5UTR inh: 3; Mdm2-MdmX inh: 12; CSC inhib: 2; Jurkat NFkB inh: -4

How did Cn1c(=O)c2[nH]c(N3CCN(c4cccc(O)c4)CC3)nc2n(C)c1=O do in these assays?
Gli-Sufu antag: -18; 697 NFkB inh: 22; aSyn 5UTR inh: -6; Mdm2-MdmX inh: 49; CSC inhib: 14; Jurkat NFkB inh: -6

How did Cc1ccn(CC(=O)NC2CC(C)(C)Cc3c2cnn3-c2ccc(F)cc2)n1 (stereo not drawn) do in these assays?
Gli-Sufu antag: 6; 697 NFkB inh: -16; aSyn 5UTR inh: -28; Mdm2-MdmX inh: -7; CSC inhib: -16; Jurkat NFkB inh: -28

How did O=C(/C=C/c1ccc(OC2CSC2)cc1)c1ccccc1 do in these assays?
Gli-Sufu antag: -54; 697 NFkB inh: -41; aSyn 5UTR inh: -153; Mdm2-MdmX inh: -97; CSC inhib: -2; Jurkat NFkB inh: -56

Results for CC(=O)c1cccc(NC(=O)CSc2ccc(-c3ccccn3)nn2)c1 ?
Gli-Sufu antag: -7; 697 NFkB inh: -11; aSyn 5UTR inh: 69*; Mdm2-MdmX inh: 37; CSC inhib: 3; Jurkat NFkB inh: 23

What do the screens show for `O=C(Nc1cccc(S(=O)(=O)Nc2ccc(Cl)cc2)c1)c1cc2c(s1)CCCC2`?
Gli-Sufu antag: 5; 697 NFkB inh: -27; aSyn 5UTR inh: 28; Mdm2-MdmX inh: 35; CSC inhib: 117*; Jurkat NFkB inh: -10

Results for Cc1c(N=NC2=C(O)CCCC2=O)c(=O)n(-c2ccccc2)n1C ?
Gli-Sufu antag: -1; 697 NFkB inh: 20; aSyn 5UTR inh: 2; Mdm2-MdmX inh: 10; CSC inhib: 7; Jurkat NFkB inh: 2

What do the screens show for `CC(NC(=O)c1cccc(S(=O)(=O)N2CCc3ccccc32)c1)c1ccco1` (stereo not drawn)?
Gli-Sufu antag: 8; 697 NFkB inh: -3; Mdm2-MdmX inh: -4; CSC inhib: 3; Jurkat NFkB inh: -7

Results for CCCN1CCC(NC(=S)Nc2cccc(Cl)c2Cl)CC1 ?
Gli-Sufu antag: 17; 697 NFkB inh: 11; aSyn 5UTR inh: 1; Mdm2-MdmX inh: 30; CSC inhib: -7; Jurkat NFkB inh: -4

Results for Cc1ccc(C(C)C)c(OCc2ccc(C(=O)N/N=C/c3ccc(O)cc3O)cc2)c1 ?
Gli-Sufu antag: 35; aSyn 5UTR inh: 96*; CSC inhib: 101*

Results for CC(=O)Oc1ccc(C(=O)Nc2ccc(C3(C#N)CCCC3)cc2)cc1 ?
Gli-Sufu antag: -60; 697 NFkB inh: -74; aSyn 5UTR inh: -142; Mdm2-MdmX inh: 18; CSC inhib: 96*; Jurkat NFkB inh: -48

How did Cc1ccccc1C(=O)Nc1ccc(C(=O)N/N=C/c2ccc(O)c(Br)c2)cc1 do in these assays?
Gli-Sufu antag: -2; 697 NFkB inh: -12; aSyn 5UTR inh: -4; Mdm2-MdmX inh: -30; CSC inhib: 22; Jurkat NFkB inh: -11

Results for O=C(NC(NC(=S)N1CCOCC1)C(Cl)(Cl)Cl)c1ccc(Cl)cc1 (stereo not drawn) ?
Gli-Sufu antag: 10; 697 NFkB inh: 26; aSyn 5UTR inh: 66*; Mdm2-MdmX inh: 22; CSC inhib: 13; Jurkat NFkB inh: 38

What do the screens show for `CSc1nc2cc(Oc3cccc(Cl)c3Cl)c(Cl)cc2[nH]1`?
Gli-Sufu antag: -14; 697 NFkB inh: -24; aSyn 5UTR inh: 43; Mdm2-MdmX inh: 9; CSC inhib: 103*; Jurkat NFkB inh: 0

What do the screens show for `O=C/C=C/c1c(-c2ccccc2)cc2oc3ccccc3cc1-2`?
Gli-Sufu antag: 28; 697 NFkB inh: -26; aSyn 5UTR inh: -34; Mdm2-MdmX inh: -3; CSC inhib: 98*; Jurkat NFkB inh: -4

What do the screens show for `Cc1cc(C(=O)OCC(=O)N2CCN(c3ccccc3)CC2)c2ccccc2n1`?
Gli-Sufu antag: 3; 697 NFkB inh: 6; aSyn 5UTR inh: 0; Mdm2-MdmX inh: -2; CSC inhib: 13; Jurkat NFkB inh: -12

Results for CCCc1ccc(Oc2c(-c3ccc(O)c(C)c3O)n[nH]c2C)cc1 ?
Gli-Sufu antag: -3; 697 NFkB inh: -21; aSyn 5UTR inh: -20; Mdm2-MdmX inh: 13; CSC inhib: 100*; Jurkat NFkB inh: 1

What do the screens show for `Cn1cc([N+](=O)[O-])c(C(=O)Nc2cc(Oc3ccccc3)cc([N+](=O)[O-])c2)n1`?
Gli-Sufu antag: 10; aSyn 5UTR inh: 12; CSC inhib: 96*

How did O=c1cc2oc3cc(O)c(O)cc3c(-c3ccccc3[N+](=O)[O-])c-2cc1O do in these assays?
Gli-Sufu antag: 28; 697 NFkB inh: 15; aSyn 5UTR inh: 71*; Mdm2-MdmX inh: 49; CSC inhib: 95*; Jurkat NFkB inh: 5

How did COc1cccc(-c2cn3nc4c(nc3n2)CCCC4)c1 do in these assays?
Gli-Sufu antag: 4; 697 NFkB inh: -54; aSyn 5UTR inh: 104*; Mdm2-MdmX inh: -35; CSC inhib: 10; Jurkat NFkB inh: -38

What do the screens show for `CCSc1ncc(Cl)c(C(=O)Nc2ccccc2Cl)n1`?
Gli-Sufu antag: -1; 697 NFkB inh: 21; aSyn 5UTR inh: -14; Mdm2-MdmX inh: 17; CSC inhib: 2; Jurkat NFkB inh: -12

What do the screens show for `CCCCc1c(CCC)c(=N)c2ccccc2n1C`?
Gli-Sufu antag: 76*; 697 NFkB inh: -20; aSyn 5UTR inh: 5; Mdm2-MdmX inh: 36; Jurkat NFkB inh: 40

Results for CC(C)c1ccc(S(=O)(=O)/N=C2/C=C(Sc3ncn[nH]3)C(=O)c3ccccc32)cc1 ?
Gli-Sufu antag: -3; CSC inhib: 105*

Results for Cc1cc2nc(C3CCN(Cc4nnnn4Cc4ccccc4)CC3)[nH]c2cc1C ?
Gli-Sufu antag: 11; 697 NFkB inh: 33; aSyn 5UTR inh: 74*; Mdm2-MdmX inh: 45; CSC inhib: 13; Jurkat NFkB inh: 28

What do the screens show for `Clc1ccc(-c2cn3nc4c(nc3n2)CCCC4)cc1`?
Gli-Sufu antag: -28; 697 NFkB inh: -141; aSyn 5UTR inh: 88*; Mdm2-MdmX inh: -54; CSC inhib: -13; Jurkat NFkB inh: -115

Results for C=CCc1cc(C=O)cc(OC)c1OCc1c(Cl)cccc1Cl ?
Gli-Sufu antag: -3; 697 NFkB inh: 1; aSyn 5UTR inh: -1; Mdm2-MdmX inh: -10; CSC inhib: 12; Jurkat NFkB inh: 0

Results for Cc1ccc(-n2nc3c(=O)n(CC(=O)NCc4ccc(C)o4)nc(C)c3c2C)cc1 ?
Gli-Sufu antag: -2; 697 NFkB inh: 19; aSyn 5UTR inh: 33; Mdm2-MdmX inh: 35; CSC inhib: 9; Jurkat NFkB inh: 18
